In all, about 110,000 compounds were measured (“z-score”: median about -0.1, highest 2% from about 2 on). Only a selection was taken, and the highest values are over-represented in it overall. Activity calls are given as the source filed them.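 The calls were made as follows: active = z-score in the third read window above 3 or below -3; inactive = the rest.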

The target in this assay is Metabotropic glutamate receptor 8 (Rattus norvegicus) (UniProt P70579). Put plainly: mGluR8 Gi/Go-coupled signaling modulation – cell-based, rat, thallium flux, HTS, primary screen (AID 488969). As to conditions: HEK293 rat mGluR8, GIRK (G protein-gated inwardly rectifying potassium channel) thallium flux, FluoZin2; at 10 µM; stronger effect = higher value; submaximal glutamate (EC20) added with thallium.
Chain of Metabotropic glutamate receptor 8 (Rattus norvegicus) (P70579 whole entry, looked up): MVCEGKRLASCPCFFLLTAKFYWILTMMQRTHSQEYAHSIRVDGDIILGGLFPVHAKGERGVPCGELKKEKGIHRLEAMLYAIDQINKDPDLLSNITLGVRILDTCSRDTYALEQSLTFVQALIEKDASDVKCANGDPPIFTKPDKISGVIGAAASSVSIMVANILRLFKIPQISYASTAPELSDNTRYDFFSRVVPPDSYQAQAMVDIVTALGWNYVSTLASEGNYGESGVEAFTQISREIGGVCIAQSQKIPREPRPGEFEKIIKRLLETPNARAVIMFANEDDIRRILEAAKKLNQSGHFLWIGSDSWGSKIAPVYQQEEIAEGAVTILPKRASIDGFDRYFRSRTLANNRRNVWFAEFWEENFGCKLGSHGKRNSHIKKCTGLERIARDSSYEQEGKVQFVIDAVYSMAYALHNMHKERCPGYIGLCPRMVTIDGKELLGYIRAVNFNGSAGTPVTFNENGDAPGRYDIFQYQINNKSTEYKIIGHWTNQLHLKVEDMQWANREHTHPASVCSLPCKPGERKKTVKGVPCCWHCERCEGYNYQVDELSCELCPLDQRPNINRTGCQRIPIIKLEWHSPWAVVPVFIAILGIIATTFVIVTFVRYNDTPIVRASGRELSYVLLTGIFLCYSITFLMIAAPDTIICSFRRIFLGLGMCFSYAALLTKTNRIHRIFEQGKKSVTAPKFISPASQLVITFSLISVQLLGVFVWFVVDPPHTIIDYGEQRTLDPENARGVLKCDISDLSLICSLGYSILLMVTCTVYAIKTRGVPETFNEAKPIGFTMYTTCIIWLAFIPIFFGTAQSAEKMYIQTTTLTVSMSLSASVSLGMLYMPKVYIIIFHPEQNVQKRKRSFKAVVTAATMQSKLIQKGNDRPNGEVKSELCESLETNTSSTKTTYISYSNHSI
Take `COc1ccc(C(C[N+](=O)[O-])c2c(-c3ccccc3)cc3ccccn23)cc1` (stereo not drawn): the z-score came to 0.715.
As to `COC(=O)[C@H](CC(C)C)NC(=O)Nc1ccc2c(c1)OCCO2`, the z-score was 3.6 (active).
As for `S=C(Nc1ccc(Oc2ccccc2)cc1)NC1CCCC1`, the figure is 7.92 (active).
As for `Cc1ccc(C)c(-n2cc(-c3ccc(Cl)cc3)nc2SCC(=O)NC2CCS(=O)(=O)C2)c1` (stereo not drawn), the figure is -0.524; as for `O=C(Nc1ccccc1)C(c1ccccc1)C1CCCC1` (stereo not drawn), -0.474; as for `Cc1nnc(N(Cc2ccccc2)C(=O)c2cnccn2)s1`, 0.0216.
As for `Cc1cccc(-c2nc(=S)c3c(o2)CCCC3)c1`, the figure is 0.856.
`O=C(CSc1nnc(CN2CCOCC2)n1-c1ccc(Cl)cc1)Nc1cc(Cl)ccc1O`: the z-score is -0.794.
Turning to `CCN1CCN(C(=O)Nc2cccc3ccccc23)CC1`, the z-score is -0.222.
The molecule `O=C(c1ccccc1)N1CCc2ccccc21` registered a z-score of 0.518.
As for `CCCCC(=O)Nc1ccc(C(=O)NNC(=O)c2ccc(C)c(Br)c2)cc1`, the figure is -0.00519.
Then `C/C(=N/NC(=O)Cc1cccc2ccccc12)c1cccs1`, with -0.221; and `CCOC(=O)C1CCCN(C(=O)c2cnn3c(C(F)(F)F)cc(-c4ccccc4)nc23)C1` (stereo not drawn), with -2.11; and `O=C(Nc1ccc2c(c1)OCCO2)C1CCC1`, with 0.045.
`O=C(Nc1ccccc1)Nc1ccc(C(=O)N2CCOCC2)cc1` gave a z-score of -0.0267.
Then `COc1ccnc(N2CCN(c3ccccc3)CC2)c1C#N`, with 0.0026; and `O=C(CC(O)(C(F)(F)F)C(F)(F)F)Nc1ccc(Cl)c(Cl)c1`, with 6.91 (active).
Then `CCOC(=O)c1cnc2c(C)cc(C)cc2c1Nc1ccc(S(=O)(=O)Nc2ncccn2)cc1`, with -0.378.
Then `O=C(Nc1ccccc1N1CCCC1)c1ccco1`, with -0.0103; and `OC(COc1ccc(OCc2ccccc2)cc1)CN1CCOCC1` (stereo not drawn), with -0.0779; and `Cc1cc(Nc2ccc(Cl)cc2)nc(NCc2ccccc2)n1`, with -0.173.
Regarding `CCCCNS(=O)(=O)c1ccc2c(c1)oc(=O)n2CC(=O)OCC`, the z-score is 0.0209.
For the molecule `O=C1c2ccccc2CC1(Cc1ccccc1)Cc1ccccc1`, the z-score came to -0.201.
Then `O=C(NN=C1CCCCCCC1)C(=O)NC1CCCCC1`, with 0.327.
As for `CN1CCN(S(=O)(=O)c2cccc(S(=O)(=O)c3cccc(S(=O)(=O)N4CCN(C)CC4)c3)c2)CC1`, the figure is 14 (active); as for `O=C(N/N=C\c1ccc(Cl)s1)c1cccs1`, 8.64 (active).
Then `CC(C)CN1C(=O)NC(NC(=O)c2ccco2)(C(F)(F)F)C1=O` (stereo not drawn), with 0.0372.
As to `CC1(C)CC(=O)C(N=Nc2ccc(Cl)cc2)=C(O)C1`, the z-score was -0.154.
As for `O=C(Nc1cc(C(F)(F)F)ccc1N1CCCC1)c1cccnc1`, the figure is 0.0707; as for `Cc1cc(C(=O)COc2ncnc3sccc23)c(C)n1C`, 2.04; as for `Cc1ccccc1C(=O)NC(=S)Nc1sc2c(c1C#N)CCC(C)C2` (stereo not drawn), 1.82.
With `CC1c2c([nH]c3ccccc23)CCC1C(=O)O` (stereo not drawn), the z-score is 0.673.
Then `CCCCCc1nnc(NC(=O)Cc2cccs2)s1`, with 12.3 (active); and `Cc1ccc(C(=O)NNC(=S)NC(=O)c2ccc(Cl)cc2Cl)cc1`, with 2.02; and `CC(=O)Nc1ccc(NC(=O)Cc2sc(C)nc2-c2ccc(C)cc2)cc1`, with -0.345.
Then `Cc1ccc2[nH]c3c(=O)n(CCC4=CCCCC4)cnc3c2c1`, with -0.447.
As for `COC(=O)c1ccc(Cl)c(NC(=O)CN2CCOCC2)c1`, the figure is 0.185.
Molecule `Cc1sc(NC(=S)NC(=O)C(C)(C)C)c(C(N)=O)c1C` gave a z-score of -0.0974.
Then `O=C(NCC1COc2ccccc2O1)c1ccccc1` (stereo not drawn), with 0.298; and `Cc1cc(C)n(-c2nc3ccccc3nc2NCCc2ccccc2)n1`, with -0.16; and `COC(=O)c1ccc(C(=O)OC)c(NC(=O)COC(=O)C23CC4CC(CC(O)(C4)C2)C3)c1`, with -1.04.
Then `O=C(O)CCCCCN1C(=O)/C(=C/c2ccncc2)SC1=S`, with -0.0629.
As for `CC(=O)Oc1ccc(N(C(C)=O)S(=O)(=O)c2cccs2)c2ccccc12`, the figure is 4.9 (active); as for `CCCCSc1nc2ccccc2n1CC(=O)O`, -0.412.
Regarding `CCC(C)N(C)Cc1cccc(C2(O)CCN(S(=O)(=O)c3ccc(F)cc3)CC2)c1` (stereo not drawn), the z-score was found to be -0.276.
In the case of `Cc1ccc(OC(=S)Nc2ccccc2)c(C)c1`, the z-score is 3.2 (active).
As for `N=c1n(CCN2CCCCC2)c2ccccc2n1CC(O)COc1ccccc1` (stereo not drawn), the figure is 1.11.
Then `Cc1cc(NC(=O)CSc2nnc(-c3cccnc3)n2C)no1`, with 0.0216; and `CCOC(=O)CSc1c(-c2ccccc2)c2cc(Cl)ccc2[nH]c1=O`, with -0.516.
Turning to `Cc1ccc(C)c(S(=O)(=O)N2C(=S)NC(=O)C2C(C)C)c1` (stereo not drawn), the z-score is 0.0469.
Then `COc1ccc(-c2cc(-c3ccc(F)cc3)nc(N3CCN(C)CC3)n2)cc1`, with 0.083; and `COCCNC(=O)c1cc(-c2cccc(OC)c2)on1`, with -0.215; and `COc1ccc(C(=O)N(NC(=O)Oc2ccccc2)C(C)(C)C)cc1`, with 0.485.
`CC(C)(C)NC(=O)CSc1nccn1Cc1ccccc1` gave a z-score of 0.488.
For `Cc1ccc(SC(=O)COc2ccccc2C)cc1`, the z-score is -0.399.
As for `CC(=O)c1ccc(N2CCN(C(=O)CCCn3c(=S)[nH]c4cc5c(cc4c3=O)OCO5)CC2)cc1`, the figure is 2.56; as for `O=C(Oc1cccc([N+](=O)[O-])c1)c1cc(-c2ccccc2)nc2ccccc12`, 0.17; as for `Fc1ccccc1CSc1nc2ncc(Br)cc2[nH]1`, 1.26.
`Cc1c(NC(=O)c2cc3nc(-c4ccc(Br)cc4)cc(C(F)(F)F)n3n2)c(=O)n(-c2ccccc2)n1C` registered a z-score of -0.51.
As for `COc1ccc(N=C/C=C2\C=C(c3ccccc3)OC(C)(C)O2)cc1`, the figure is -0.461.
As for `CCN(CC)S(=O)(=O)c1cccc(S(=O)(=O)N2CCCCC2)c1`, the figure is -0.121; as for `CN(C)CCNc1nc2c(c(=O)[nH]c(=O)n2C)n1CCCc1ccccc1`, 3.35 (active).
For `COc1ccc(/C=N\NC(=S)SCN2C(=O)C3CCC(C)(C2=O)C3(C)C)cc1` (stereo not drawn), the z-score was 9.12 (active).
As for `CC(C)CNC(=S)NNC(=O)c1ccco1`, the figure is -0.0344.
Then `CC(C)=CC[N+]1(C)CCCCC1`, with 1.14; and `COc1cc(OC)c(NC(=O)CCNC(=O)Cn2cnc3ccccc3c2=O)cc1Cl`, with 2.94.
As for `COc1ccc(OCC(=O)Nc2ccc(N3CCOCC3)c(Cl)c2)cc1`, the figure is -0.665.
`COc1cccc(/C=N/n2c(=S)n(C)c3cc(C)c(C)cc32)c1OC`: the z-score was 0.276.
Then `CC/C(=N\NC(=S)Nc1cc(C)ccc1C)c1ccc(OC(F)F)cc1`, with 3.47 (active); and `Cc1cccc(N2C(N)=NC(N)=NC23CCCCC3)c1`, with 2.24; and `COc1ccc(OC)c(CCNC(=O)CN2C(=O)CC(C)(C)S(=O)(=O)c3ccccc32)c1`, with 0.0628.
As for `Cc1nn(-c2ccccc2)c(N2CCCC2)c1/C=N/NC(=S)Nc1ccccc1C(F)(F)F`, the z-score was 0.583.
`CC(C)(C)Nc1nc(NN)nc(NC(C)(C)C)n1` yielded a z-score of -0.766.
Molecule `CC(=O)c1ccc(NC(=O)C2CCCN2S(=O)(=O)c2cccc3cccnc23)cc1` (stereo not drawn) gave a z-score of -0.24.
As to `O=C(CSc1ccccn1)N1CCN(c2ccccc2)CC1`, the z-score is 0.0291.
As for `S=c1[nH]nc(-c2ccc3ccccc3n2)n1-c1cc(Cl)cc(Cl)c1`, the figure is 2.18.
Then `O=C(/C=C/c1cccc2ccccc12)NCCC1=CCCCC1`, with -0.101.
Consider `COC(=O)C(O)(CC(=O)Nc1ccc(OC(F)(F)F)cc1)C(F)(F)F` (stereo not drawn), for which the z-score worked out at -0.408.
As for `O=C(NC(=S)NCC1COc2ccccc2O1)c1ccccc1` (stereo not drawn), the figure is 6.58 (active); as for `C=C(Br)Cn1c(CC(C)C)nc2ccccc21`, -0.262.
As for `COC(=O)c1sccc1NC(=O)CSc1cc(Cl)ccc1Cl`, the figure is -0.165.
Then `O=C(CCSc1ccccc1)N1CCN(C(=O)c2ccco2)CC1`, with -0.515; and `CC(=O)Nc1ccc2nc(C)n(Cc3ccc(Cl)cc3)c(=O)c2c1`, with -0.376.
For `CN(C)S(=O)(=O)c1ccc(S(=O)(=O)NC2CCOC(C)(C)C2)cc1` (stereo not drawn), the z-score was -1.16.
As for `C/C(Cl)=C\Cn1c(NCCCn2ccnc2)nc2c1c(=O)n(C)c(=O)n2C`, the figure is -0.632; as for `CCCCn1c(SCC(=O)Nc2cc(C)on2)nnc1-c1cccnc1`, 2.11; as for `CCN(CC)C(=O)c1cc2cc(Br)ccc2oc1=O`, 0.312.
Then `COC(=O)c1ccc2c(=O)n(Cc3ccco3)c(SCC(=O)Nc3ccc(C)c(Cl)c3)nc2c1`, with 0.24; and `Cc1[nH]n(-c2ccccc2)c(=O)c1/C=N\NC(=O)C1COc2ccccc2O1` (stereo not drawn), with -0.0839; and `C/C(=N\NC(=O)c1ccccc1C)c1cccc([N+](=O)[O-])c1`, with -0.192.
Then `CCOC(=O)c1c(-c2ccccc2)csc1NC(=S)N(CC)CC`, with 0.121; and `COc1ccc(S(=O)(=O)NNC(=O)c2cc3c4ccccc4n(C)c3s2)cc1`, with -0.127; and `O=C(N/N=C/c1ccc(-c2ccccc2[N+](=O)[O-])o1)c1cncc(Br)c1`, with -1.68.
In the case of `COc1ccccc1NC(=O)COc1ccc(C(F)(F)F)cc1[N+](=O)[O-]`, the z-score was 4.19 (active).
As for `CCN(CC)S(=O)(=O)c1cccc(-c2nnc(C(=O)c3ccc(C(F)(F)F)cc3)o2)c1`, the figure is -0.091; as for `CC(C)=CC(=O)Nc1nnc(C)s1`, 0.00638; as for `CC(C)CCNC(=O)C(c1cccnc1)N(CCc1ccccc1)C(=O)Cn1nnc2ccccc21` (stereo not drawn), 0.555.
As for `O=C(C1CCN(S(=O)(=O)N2CCOCC2)CC1)N1CCc2ccccc21`, the figure is -1.37; as for `Cc1ccc(S(=O)(=O)Cc2ccc(C(=O)NCc3ccc4c(c3)OCO4)o2)cc1`, -0.326.
For the molecule `O=C(N/N=C1/C(=O)c2cccc3cccc1c23)c1ccc(Cl)cc1`, the z-score was 3.2 (active).
In turn, `Cc1ccc(NC(=S)NNC(=O)c2ccccc2OC(F)F)cc1` returned a z-score of 0.966.
In turn, `CC(C)NC(=O)c1cccc(Br)c1` returned a z-score of -0.0557.
Then `Cc1ccc2nc(SCC(=O)Nc3ccc4c(c3)OCCO4)[nH]c2c1`, with -0.404; and `CC(C)C1Cc2c(sc(NC(=S)NC(=O)c3ccccc3)c2C#N)CO1` (stereo not drawn), with -0.13; and `CCOC(=O)C1C(=O)NC(N2CCOCC2)=NC1c1ccco1` (stereo not drawn), with -0.222.
As for `CC(C)c1ccc(-c2c(C#N)c(N)nc(SCC(=O)N3CCCCC3)c2C#N)cc1`, the figure is -0.019; as for `C=CCn1c(-c2ccc(S(=O)(=O)N3CCOCC3)cc2)csc1=Nc1ccccc1`, 0.017; as for `CC1CCCCN1CCNC(=O)c1ccc2c(=O)n(CCc3ccccc3)c(=O)[nH]c2c1` (stereo not drawn), 0.188.
In turn, `O=C(NNC(=S)Nc1ccc(F)cc1)c1ccccc1OC(F)F` came in with a z-score of -0.00644.
As for `Cc1cccc(NC(=O)CN(C)S(=O)(=O)c2cnc[nH]2)c1`, the figure is 1.6.
As for `O=C(CCCc1nc(-c2ccc(Cl)cc2)no1)N1CCOCC1`, the figure is 3.9 (active).
Then `Cn1c(SCC(=O)c2ccccc2F)nnc1C1CC1`, with -0.74.
Take `CC(C)CNC(=S)NC(=O)c1ccc([N+](=O)[O-])cc1`: the z-score is 6.28 (active).
